Screening results deposited in PubChem BioAssay by several laboratories.
Only a selection was taken, and hits are over-represented in it overall.
RmlCD inh mix: inhibitors of RmlC and RmlD coupled enzymes. inhibition, % at 5.5 µM. RmlC/RmlD coupled enzyme inhibition, 384-well mixture HTS. AID 1532. 110,000 compounds, 0.39% hits; in the data active = inhibition above about 30%, passing the limit was not always enough; inconclusive = no clear call, values can overlap the other calls
HIV RNase H inh-1: inhibitors of HIV-1 reverse transcriptase RNase H; inhibition, % at 10 µM; RT-RNase H RNA/DNA duplex cleavage, fluorescence; 65,000 compounds, 1.9% hits; P04585; in the data active = inhibition above about 50%
HIV RNase H inh-2: confirmation of HIV-1 reverse transcriptase RNase H inhibitors; shares compounds with HIV RNase H inh-1; Recombinant RT RNase H, fluorescent RNA/DNA duplex cleavage; inhibition, % at 10 µM; 1,000 compounds, 39% hits; AID 651; in the data active = inhibition above about 48%; inconclusive = no clear call, values can overlap the other calls
Large screens that a line does not name were inactive (follow-up assays come after a bar, where shown).

COCCN1C(=O)N[C@@H](c2ccccc2)[C@H](C(C)=O)[C@H]1C	none (no result: HIV RNase H inh-1)
Cc1cc(C)cc(Oc2ncnc3c2ncn3Cc2c(Cl)cccc2Cl)c1	none (no result: HIV RNase H inh-1)
N#Cc1nc(-c2ccco2)oc1N1CCN(Cc2ccccc2)CC1	none
CCN(CC)CCN(CC)Cc1ccccc1Br	none
COCc1nnc(NC(=O)c2ccc(NC(=O)C(C)C)cc2)s1	none
CCN(CC)C(=O)C1=C(C)Nc2nnnn2C1c1cccnc1 (stereo not drawn)	none
COc1ccc(C2C=C(c3ccccc3)Nc3nnnn32)cc1 (stereo not drawn)	none
N#Cc1ccsc1NC(=O)CN1CCCCCC1	none (no result: HIV RNase H inh-1)
Cc1ccc(-c2nnn(CC(=O)N3CCCCC3)n2)c(-n2cnnn2)c1	HIV RNase H inh-1 82 | HIV RNase H inh-2 inactive
COc1ccc(C(=O)c2ccc(OC)c(OC)c2)cc1OC	none
CCc1ccc(-c2cc(C(F)(F)F)n3nc(C(=O)Nc4c(C)nn(Cc5ccccc5C)c4C)cc3n2)s1	none (no result: HIV RNase H inh-1)
COC(=O)c1cccc(Oc2nc(N3CCOCC3)nc(N3CCOCC3)n2)c1	none (no result: RmlCD inh mix)
Cn1c(=O)n(-c2cccc(Cl)c2)c(=O)n1C	none
COc1cc(C2CC(=O)N3CN(c4ccccc4C)CSC3=C2C#N)cc(OC)c1OC (stereo not drawn)	HIV RNase H inh-1 66.4 | HIV RNase H inh-2 83.3
O=C(NC1CCS(=O)(=O)C1)c1ccccc1C(=O)c1ccccc1 (stereo not drawn)	none
O=C(COc1nsnc1N1CCOCC1)N1CCOCC1	none
COC(=O)[C@@H]1C[C@H]1[C@@H](NS(=O)(=O)c1ccccc1)c1ccccc1	none (no result: HIV RNase H inh-1)
CC1CCN(S(=O)(=O)c2ccc(NC(=O)Cn3nnc(-c4ccccc4)n3)cc2)CC1	HIV RNase H inh-1 70 | HIV RNase H inh-2 68
COc1ccccc1N1CSC2=C(C#N)C(c3ccc(SC)cc3)CC(=O)N2C1 (stereo not drawn)	HIV RNase H inh-1 81.2 | HIV RNase H inh-2 55.2
COC(=O)c1cccc(N2C(=O)C(Cl)=C(N3CCOCC3)C2=O)c1	HIV RNase H inh-1 83.3 | HIV RNase H inh-2 62.3
CCOc1ccc(-n2c(=O)c3c4c(sc3n(CC(=O)NCc3ccco3)c2=O)CCC4)cc1	HIV RNase H inh-1 57.3 | HIV RNase H inh-2 87.3
CCNc1nc(NCC)nc(N(C)N)n1	none (no result: HIV RNase H inh-1)
Cc1ccc(NC(=O)c2cc(NC(=O)c3ccco3)ccc2N2CCCCC2)cc1	HIV RNase H inh-1 58 | HIV RNase H inh-2 inactive
CN1CCN(C2=C(Cl)C(=O)N(c3cccc(Cl)c3)C2=O)CC1	HIV RNase H inh-1 70.2 | HIV RNase H inh-2 inactive
CCN(CC)CCNC(=O)c1ccc(N2CCCCC2)c(NS(=O)(=O)c2ccc(C)cc2)c1	none
CCC1S/C(=N/C(=O)NC2CCCCC2)NC1=O (stereo not drawn)	none (no result: HIV RNase H inh-1)
CC(C)Sc1nc(-c2cccs2)nc2c1c(=O)n(C)c(=O)n2C	HIV RNase H inh-1 74 | HIV RNase H inh-2 90
COc1ccc2[nH]c(=O)c(CN(C3CCCCC3)C(c3nnnn3Cc3ccco3)C(C)C)cc2c1 (stereo not drawn)	HIV RNase H inh-1 50.8 (no result: RmlCD inh mix) | HIV RNase H inh-2 54.6
COc1cccc(C2CC(=O)N3CN(c4ccccc4F)CSC3=C2C#N)c1 (stereo not drawn)	HIV RNase H inh-1 75.9 | HIV RNase H inh-2 inactive
Cc1oc(C(=O)O)cc1CSCc1ccoc1C(=O)O	none
COc1cccc(-n2nnnc2SCC(=O)Nc2ccc(C(C)=O)cc2)c1	none (no result: HIV RNase H inh-1)
CN(C)CCCCCNCCCNC(=O)/C=N\O	none
CCN(CC)c1ccc(C(=S)N2CCN(c3ccccc3)CC2)cc1	HIV RNase H inh-1 73.0 | HIV RNase H inh-2 inactive
Cc1c(C(N)=O)sc(N)c1C(=O)OC(C)C	HIV RNase H inh-1 84 | HIV RNase H inh-2 inactive
CCOC(=O)C1=C(O)CSC1=Nc1ccccc1	none
Cc1nc2nc3c(c(=O)n2[nH]1)CCC3	none
c1ccc2c(c1)nc1n2C2(N3CCOCC3)CCCC2C1N1CCOCC1 (stereo not drawn)	none (no result: RmlCD inh mix)
Cn1c(=O)c2c(SCC(=O)NCC3CCCO3)nc(-c3cccs3)nc2n(C)c1=O (stereo not drawn)	none (no result: RmlCD inh mix)
COc1ccc2[nH]c(=O)c(CN(Cc3nnnn3Cc3ccco3)C3CCCCC3)cc2c1	none
COc1ccc(OC)c(C2CC(=O)N3CN(c4ccccc4F)CSC3=C2C#N)c1 (stereo not drawn)	none
O=C1C(Cl)=C(N2CCOCC2)C(=O)N1c1ccccc1Cl	HIV RNase H inh-1 70.5 | HIV RNase H inh-2 inactive
Cc1cc2nn(-c3cccc4ccccc34)nc2cc1N	HIV RNase H inh-1 67 | HIV RNase H inh-2 inactive
NC(=O)c1c(NC(=O)CN2C(=O)CCC2=O)sc2c1CCCCC2	HIV RNase H inh-1 85 | HIV RNase H inh-2 inactive
COc1ccc(C(=O)c2ccc(OC)c3cccc(O)c23)cc1OC	none (no result: HIV RNase H inh-1)
COc1ccc(C(=S)N(C)C)cc1OC	HIV RNase H inh-1 87.4 | HIV RNase H inh-2 58.3
